# Source: the supplement of paper PMC9262897, “Low-cost anti-mycobacterial drug discovery using engineered E. coli” (Nature Communications, 2022)
# Counter-ions that a name gives are not always drawn. ± gives the standard deviation of the averaged measurements.
# System: E. coli TESEC Mtb DapB
# Assay: growth (OD600 after 10 h); higher = more growth (less inhibition)
# Details: arabinose induction (level): High; compound 0.1 mM; raw OD600 reference: median of DMSO wells […], cell-free background 0.041
# Experimental: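 TESEC E. coli strains in which the native enzyme is deleted and replaced by arabinose-inducible Mtb Asd, DapB, CysH or TrpD, each grown in its selective medium. Strains were screened against the Prestwick library at 0.1 mM and 1% DMSO in 384-well format at low and high arabinose induction. Growth is read as OD600 after 10 h in triplicate.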
row,Compound,growth
1,CNC(=O)Oc1ccc2c(c1)[C@]1(C)CCN(C)[C@@H]1N2C [Eserine hemisulfate salt],0.187 ± 0.015
2,CCOC(=O)c1cncn1[C@H](C)c1ccccc1 [Etomidate],0.225 ± 0.019
3,CC[N+]1(C)CCCC(OC(=O)C(O)(c2ccccc2)c2ccccc2)C1 (stereo not given) [Pipenzolate bromide],0.234 ± 0.013
4,C[C@@H]1C[C@@H]([C@H](O)CC2CC(=O)NC(=O)C2)C(=O)[C@@H](C)C1 [Cycloheximide],0.231 ± 0.031
5,CCCC(C)C1(CC)C(=O)NC(=O)NC1=O (stereo not given) [Pentobarbital],0.2 ± 0.01
6,C[C@]12CC[C@@H]3c4ccc(OC(=O)N(CCCl)CCCl)cc4CC[C@H]3[C@@H]1CC[C@@H]2O [Estramustine],0.173 ± 0.0048
7,C[C@H](N)[C@H](O)c1ccc(O)c(O)c1 [Levonordefrin],0.167 ± 0.003
8,C[N+]12CCC(CC1)C(OC(=O)C(O)(c1ccccc1)c1ccccc1)C2 (stereo not given) [Clidinium bromide],0.169 ± 0.01
9,C[C@]12CCC(=O)C=C1CC[C@@H]1[C@@H]2C(=O)C[C@]2(C)C(=O)CC[C@@H]12 [Adrenosterone],0.202 ± 0.007
10,C=C1CC[C@@]2(O)[C@H]3Cc4ccc(O)c5c4[C@@]2(CCN3CC2CC2)[C@H]1O5 [Nalmefene hydrochloride],0.194 ± 0.028
11,C[N+]1(C)CCOC(O)(c2ccc(-c3ccc(C4(O)C[N+](C)(C)CCO4)cc3)cc2)C1 (stereo not given) [Hemicholinium bromide],0.21 ± 0.012
12,CN1[C@@H]2CC[C@H]1C[C@@H](OC1c3ccccc3CCc3ccccc31)C2 [Deptropine citrate],0.0744 ± 0.011
13,CC(C)[N+](C)(CCC(C(N)=O)(c1ccccc1)c1ccccc1)C(C)C [Isopropamide iodide],0.211 ± 0.025
14,CN1[C@@H]2C[C@@H](OC(=O)[C@H](CO)c3ccccc3)C[C@H]1[C@@H]1O[C@@H]12 [Scopolamine hydrochloride],0.201 ± 0.031
15,CC(CCc1ccccc1)NC(C)C(O)c1ccc(O)cc1 (stereo not given) [Nylidrin],0.222 ± 0.027
16,C[C@]12Cc3c[nH]nc3C[C@@H]1CC[C@@H]1[C@@H]2CC[C@@]2(C)[C@H]1CC[C@]2(C)O [Stanozolol],0.219 ± 0.018
17,C[N+]1(C)[C@@H]2CC[C@H]1C[C@@H](OC(=O)C(CO)c1ccccc1)C2 (stereo not given in full) [Methylatropine nitrate],0.199 ± 0.028
18,CN1[C@@H]2CC[C@H]1C[C@@H](OC(=O)C(CO)c1ccccc1)C2 (stereo not given in full) [Atropine sulfate monohydrate],0.199 ± 0.015
19,C=CCC1(CC(C)C)C(=O)NC(=O)NC1=O [Butalbital],0.218 ± 0.021
20,CCC(=O)O[C@@](Cc1ccccc1)(c1ccccc1)[C@@H](C)CN(C)C [Levopropoxyphene napsylate],0.175 ± 0.026

# Same assay, conditions: arabinose induction (level): Low; compound 0.1 mM; raw OD600 reference: median of DMSO wells 0.227, cell-free background 0.041
row,Compound,growth
1,CNC(=O)Oc1ccc2c(c1)[C@]1(C)CCN(C)[C@@H]1N2C [Eserine hemisulfate salt],0.206 ± 0.0057
2,CCOC(=O)c1cncn1[C@H](C)c1ccccc1 [Etomidate],0.228 ± 0.013
3,CC[N+]1(C)CCCC(OC(=O)C(O)(c2ccccc2)c2ccccc2)C1 (stereo not given) [Pipenzolate bromide],0.263 ± 0.058
4,C[C@@H]1C[C@@H]([C@H](O)CC2CC(=O)NC(=O)C2)C(=O)[C@@H](C)C1 [Cycloheximide],0.258 ± 0.027
5,CCCC(C)C1(CC)C(=O)NC(=O)NC1=O (stereo not given) [Pentobarbital],0.265 ± 0.014
6,C[C@]12CC[C@@H]3c4ccc(OC(=O)N(CCCl)CCCl)cc4CC[C@H]3[C@@H]1CC[C@@H]2O [Estramustine],0.187 ± 0.015
7,C[C@H](N)[C@H](O)c1ccc(O)c(O)c1 [Levonordefrin],0.176 ± 0.043
8,C[N+]12CCC(CC1)C(OC(=O)C(O)(c1ccccc1)c1ccccc1)C2 (stereo not given) [Clidinium bromide],0.201 ± 0.0094
9,C[C@]12CCC(=O)C=C1CC[C@@H]1[C@@H]2C(=O)C[C@]2(C)C(=O)CC[C@@H]12 [Adrenosterone],0.225 ± 0.032
10,C=C1CC[C@@]2(O)[C@H]3Cc4ccc(O)c5c4[C@@]2(CCN3CC2CC2)[C@H]1O5 [Nalmefene hydrochloride],0.226 ± 0.027
11,C[N+]1(C)CCOC(O)(c2ccc(-c3ccc(C4(O)C[N+](C)(C)CCO4)cc3)cc2)C1 (stereo not given) [Hemicholinium bromide],0.217 ± 0.021
12,CN1[C@@H]2CC[C@H]1C[C@@H](OC1c3ccccc3CCc3ccccc31)C2 [Deptropine citrate],0.069 ± 0.01
13,CC(C)[N+](C)(CCC(C(N)=O)(c1ccccc1)c1ccccc1)C(C)C [Isopropamide iodide],0.201 ± 0.0096
14,CN1[C@@H]2C[C@@H](OC(=O)[C@H](CO)c3ccccc3)C[C@H]1[C@@H]1O[C@@H]12 [Scopolamine hydrochloride],0.228 ± 0.03
15,CC(CCc1ccccc1)NC(C)C(O)c1ccc(O)cc1 (stereo not given) [Nylidrin],0.243 ± 0.0092
16,C[C@]12Cc3c[nH]nc3C[C@@H]1CC[C@@H]1[C@@H]2CC[C@@]2(C)[C@H]1CC[C@]2(C)O [Stanozolol],0.193 ± 0.0045
17,C[N+]1(C)[C@@H]2CC[C@H]1C[C@@H](OC(=O)C(CO)c1ccccc1)C2 (stereo not given in full) [Methylatropine nitrate],0.229 ± 0.0072
18,CN1[C@@H]2CC[C@H]1C[C@@H](OC(=O)C(CO)c1ccccc1)C2 (stereo not given in full) [Atropine sulfate monohydrate],0.247 ± 0.019
19,C=CCC1(CC(C)C)C(=O)NC(=O)NC1=O [Butalbital],0.24 ± 0.015
20,CCC(=O)O[C@@](Cc1ccccc1)(c1ccccc1)[C@@H](C)CN(C)C [Levopropoxyphene napsylate],0.205 ± 0.011
